Assay [1] in a line: qHTS assay to identify small molecule agonists of H2AX (AID 1224845; active means well fitted activation curve with a large enough effect in the signal ratio in the repeat runs, not every such curve was filed as active; the % refers to the signal ratio). Put shortly:
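Phospho-H2AX Ser139 measured by HTRF (ex 320 nm; em 665 and 620 nm) after 24 hr antibody incubation. Compounds, 15 concentrations, 0.76% DMSO, were applied to CHO-K1 cells for 3hr at 37C before lysis.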
A general note: qHTS replaces the single test concentration by a dilution series.

Assay [2] in a line: qHTS assay to identify small molecule agonists of the hypoxia (HIF-1) signaling pathway (AID 1224846; active means well fitted activation curve with a large enough effect in the signal ratio in the repeat runs, not every such curve was filed as active; the % refers to the signal ratio). Put shortly:
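A low-serum medium (0.5% dialyzed FBS) holding 2,000 HRE-bla ME-180 cells per well is preincubated for 5 hrs, dosed with compounds by pintool, and kept a further 17 hrs at 37C, 5% CO2 before CCF4-AM FRET detection of beta-lactamase.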

Assay [3] is described as follows: qHTS assay to identify small molecule antagonists of the estrogen related receptor (ERR) signaling pathway from Tox21 library (AID 1224848). Further: nearly all actives have a fitted effect of over 50% in size. Further: potency means the concentration at half of the fitted maximal effect. Put shortly:
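Antagonist-mode screen of the Tox21 10K library in an NTP-provided ERR reporter cell line; 18 h compound exposure at 37 C, luminescence measured with ONE-Glo.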

A short description of assay [4]: qHTS assay to identify small molecule agonists of the estrogen related receptor (ERR) signaling pathway from Tox21 library (AID 1224849; calls by dose curve; further: nearly all actives have a fitted effect of over 15% in size). The settings on record: ERR reporter cell line, ONE-Glo luciferase, 18 h; at 92.4 µM (top of the series) unless noted. Put shortly:
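Screening used an NTP-provided ERR luciferase cell line. Compounds in DMSO were added 6 h after seeding and left 18 h at 37 C before a 30 min ONE-Glo step and luminescence reading.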

Assay [5] in a line: qHTS RealTime-Glo MT Cell Viability Assay in HepG2 cells - 24 hour (AID 1224867). Further: nearly all actives have a fitted effect of over 50% in size. Put shortly:
(§1)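 HepG2 suspension premixed with RealTime-Glo reagents is plated at 600 cells per well and left 5 h at 37 C/5% CO2. Compounds in DMSO then go in, and bioluminescence reflecting viable cell number is recorded over 40 h.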

A short description of assay [6]: A CellTox Green Cytotoxicity Assay to monitor cytotoxicity in HEK293 cells - 0 hour (AID 1224869). Further: nearly all actives have a fitted effect of over 50% in size. Put shortly: (§2)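 Fluorescence intensity, read at 0, 8, 16, 24, 32 and 40 h of compound treatment, reflected dye binding to DNA of dead HEK293 cells; compounds (23 nL, DMSO) were added 5 h after plating cells with reagent.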
The nature of assay [7]: qHTS RealTime-Glo MT Cell Viability Assay in HepG2 cells - 40 hour (AID 1224870). Further: nearly all actives have a fitted effect of over 50% in size. Put shortly: (§3)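 Real-time viability: cells seeded at 600 per well together with NanoLuc and cell-permeant prosubstrate, compounds added after 5 h incubation. Luminescence tracked at 0, 8, 16, 24, 32 and 40 h of exposure.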
Assay [8] is described as follows: A CellTox Green Cytotoxicity Assay to monitor cytotoxicity in HEK293 cells - 40 hour (AID 1224871). Further: nearly all actives have a fitted effect of over 45% in size. A digest of the protocol: as §2
The nature of assay [9]: qHTS RealTime-Glo MT Cell Viability Assay in HEK293 cells - 16 hour (AID 1224872). Put shortly:
(§4)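 Reads taken at 0, 8, 16, 24, 32 and 40 h from the same wells. HEK293 cells (600/well) carried RealTime-Glo reagents from seeding, with compound added after a 5 h settle at 37 C.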

A short description of assay [10]: qHTS RealTime-Glo MT Cell Viability Assay in HepG2 cells - 8 hour (AID 1224873). Further: nearly all actives have a fitted effect of over 55% in size. Put shortly: as §3
Assay [11] in a line: A CellTox Green Cytotoxicity Assay to monitor cytotoxicity in HEK293 cells - 24 hour (AID 1224875). Further: nearly all actives have a fitted effect of over 45% in size. Put shortly: as §2
Assay [12] in a line: A CellTox Green Cytotoxicity Assay to monitor cytotoxicity in HepG2 cells - 16 hour (AID 1224876). Further: nearly all actives have a fitted effect of over 45% in size. Put shortly:
(§5)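 Using 1536-well format, dye-containing HepG2 suspension was seeded, allowed 5 h at 37 C/5% CO2, dosed by pintool with compounds, positive and negative controls, and imaged for fluorescence across 40 h.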

Assay [13] is described as follows: qHTS RealTime-Glo MT Cell Viability Assay in HepG2 cells - 32 hour (AID 1224877). Further: nearly all actives have a fitted effect of over 55% in size. Put shortly:
as §1

Assay [14] can be described thus: A CellTox Green Cytotoxicity Assay to monitor cytotoxicity in HepG2 cells - 24 hour (AID 1224878). Further: nearly all actives have a fitted effect of over 45% in size. Put shortly: as §5
A short description of assay [15]: A CellTox Green Cytotoxicity Assay to monitor cytotoxicity in HepG2 cells - 40 hour (AID 1224879). Further: nearly all actives have a fitted effect of over 40% in size. Further: potency means the concentration at half of the fitted maximal effect. Put shortly: as §5
Assay [16] can be described thus: qHTS RealTime-Glo MT Cell Viability Assay in HEK293 cells - 0 hour (AID 1224880). Put shortly: (§6)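 Viable HEK293 cells reduce a cell-permeant prosubstrate; the product diffuses out and is consumed by NanoLuc in the medium to give light. Compounds went in after a 5 h incubation and plates were read over the treatment course.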
Assay [17] in a line: qHTS assay to identify small molecule agonists of H2AX - cell viability counter screen (AID 1224847; calls by dose curve; further: top concentration of the series differs between compounds; nearly all actives have a fitted effect of over 30% in size). Put shortly: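 Wild-type CHO-K1 cells (10% FBS medium) were plated overnight at 37C, exposed to compounds at 15 concentrations for 3 hr at 37C (0.76% DMSO final), and viability was read as CellTiter-Glo luminescence after 30 min at room temperature.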
A short description of assay [18]: qHTS RealTime-Glo MT Cell Viability Assay in HEK293 cells - 32 hour (AID 1224868). Further: nearly all actives have a fitted effect of over 50% in size. Further: potency means the concentration at half of the fitted maximal effect. Put shortly:
as §4

Assay [19] can be described thus: qHTS RealTime-Glo MT Cell Viability Assay in HEK293 cells - 40 hour (AID 1224874). Further: nearly all actives have a fitted effect of over 50% in size. Further: potency means the concentration at half of the fitted maximal effect. The settings on record: RealTime-Glo luminescence; max response: active compounds read low. A digest of the protocol: as §6
Assay [20] can be described thus: qHTS assay to identify small molecule agonists of the hypoxia (HIF-1) signaling pathway - cell viability counter screen (AID 1224844; calls by dose curve; further: nearly all actives have a fitted effect of over 50% in size). A digest of the protocol:
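Cells (HRE-bla ME-180, 2,000 per well) sat 5 hrs at 37C, got compound for 17 hrs, were read for CCF4-AM FRET, and were finally lysed with CellTiter-Glo for a 30 min room-temperature luminescence read.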

A number with no mark means an inactive call. Inconclusive results are not listed. Calls of active or inactive are those of the source. Unless noted, the call rests on the fitted dose curve; in most records, active means well fitted curve in the direction sought with a large enough effect in the repeat runs; inconclusive means weak or mixed curves; inactive means no such curve, though single readings can be large; an effect the other way counts as inactive or inconclusive.
On the % scale 0 is the no-effect control and ±100 the full control effect.

For the compound `Nc1nc(CC(=O)O)cs1`, the Potency entry in assay [1], in [5], in assay [6], in [7], in assay [8] and in assay [9] was “inactive” in each case. Besides, the Potency entry in assay [10], in [11], in [12], in assay [13], in assay [14] and in assay [15] was “inactive” in each case. Besides, the Potency result in [16] is “inactive”. The compound was classed as inactive in assay [2]. Also, the Potency in assay [3] was 61.3 µM (active). Moreover, the activity change, positive = activation in [4] was -48.9%.

For `CC[C@]12CCCN3CCc4c(n(c5ccccc45)C(=O)C1)[C@@H]32`, the Potency result in assay [17], in assay [5], in [6], in [7], in assay [8] and in assay [10] was “inactive” in each case. In addition, the Potency result in assay [11], in assay [12], in [13], in assay [14] and in assay [16] was “inactive” in each case. The activity change, positive = activation in assay [4] is -17.2% [at 42.5 µM]. Further, the Potency is 4.77 µM (active) in assay [18], 4.25 µM (active) in [19] and 6.74 µM (active) in [15].

As for `Oc1ccc2c(c1)OCO2`, the Potency entry in [20], in assay [5], in assay [6], in assay [7], in assay [8] and in assay [10] was “inactive” each time. Besides, the Potency entry in [11], in [12], in assay [13], in [14], in assay [15] and in [16] was “inactive” throughout. Further, the outcome in [2] was inactive. In addition, the max response in [19] is -2.1%.

Consider `OCC1CC2CC1C1CCC(CO)C21` (stereo not drawn), for which the Potency entry in assay [1], in assay [17], in assay [3], in [5], in [18] and in [6] was “inactive” throughout. The Potency entry in assay [7], in [8], in assay [9], in assay [10], in assay [11] and in [12] was “inactive” throughout. Further, the Potency entry in assay [13], in assay [14] and in [15] was “inactive” each time. Besides, in assay [4], the activity change, positive = activation is -2.51%. The max response in [19] is -17.3%.

Take `O=C1[C@H](CC[C@H](O)c2ccc(F)cc2)[C@@H](c2ccc(O)cc2)N1c1ccc(F)cc1`: the Potency entry in assay [1], in assay [17], in [5], in assay [6], in assay [7] and in assay [8] was “inactive” in each case. Moreover, the Potency result in assay [10], in [11], in assay [12], in assay [13], in assay [14] and in assay [15] was “inactive” throughout. Besides, the Potency result in [16] is “inactive”. The outcome in assay [2] was inactive. Also, the Potency in assay [3] is 26.6 µM (active); in assay [18], 19 µM (active); in assay [19] it was 19 µM (active). The activity change, positive = activation in assay [4] was -42.1% [at 42.5 µM].

As to `C=CC(=O)OCCOC(=O)CCC(=O)O`, the Potency entry in [1], in assay [3], in assay [5], in assay [18], in assay [6] and in assay [7] was “inactive” in each case. The Potency result in [8], in [9], in [10], in assay [11], in [12] and in [13] was “inactive” throughout. The Potency result in assay [14], in [15] and in assay [16] was “inactive” in each case. In addition, the outcome in [2] was inactive. Further, in [4], the activity change, positive = activation was 67.1% (active). Further, in assay [19], the max response is 19.5%.
